From article PMC7819943, “Rice protein-binding microarrays: a tool to detect cis-acting elements near promoter regions in rice” come the findings set out here.

The full ranking holds about 39,000 sequences; the median of “fluorescence intensity (a.u.)” is about 4,300, and the highest 2% start at about 39,000. The full list was thinned out, with the highest values kept by preference.

The experiment addresses T1, OsSMF1 (Oryza sativa, UniProt Q6ZLB0 1-436).
T1 sequence: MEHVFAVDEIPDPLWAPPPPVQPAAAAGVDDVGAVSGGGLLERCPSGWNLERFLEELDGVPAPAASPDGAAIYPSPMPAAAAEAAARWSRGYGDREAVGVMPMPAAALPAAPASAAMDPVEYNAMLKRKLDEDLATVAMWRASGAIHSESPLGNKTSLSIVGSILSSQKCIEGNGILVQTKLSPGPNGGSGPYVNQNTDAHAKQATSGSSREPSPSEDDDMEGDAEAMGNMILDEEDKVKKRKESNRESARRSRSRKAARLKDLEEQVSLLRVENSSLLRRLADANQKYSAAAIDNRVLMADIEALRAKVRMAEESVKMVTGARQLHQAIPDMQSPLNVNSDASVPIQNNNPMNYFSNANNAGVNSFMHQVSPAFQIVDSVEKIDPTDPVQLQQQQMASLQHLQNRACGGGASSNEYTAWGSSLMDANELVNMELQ
In words: protein-binding microarray (RPBM); PBS, 2% BSA, 51.3 ng/ul salmon testes DNA, 50 uM zinc acetate, 200 nM TF, 25 C, 1 h; high values mean tight binding. To be noted: protein: recombinant; tags: N-terminal polyhistidine and DsRed monomer fusion (pET32a); chain copies: 2; label: CyDye5-dUTP incorporated in the synthesized complementary strand; 3' TTTTT single-stranded linker to array surface; dsDNA, one strand shown. The procedure, abridged:
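Binding signal is reported as fluorescence intensity per feature (arbitrary units) from an Axon 4000B scanner. Incubation used 200 nM of each Ni–NTA-purified, N-terminally polyhistidine- and DsRed-fused transcription factor from E. coli BL21-CodonPlus on a double-stranded custom Agilent array for 1 h at 25 °C, with 50 µM zinc acetate in the buffer, followed by washing.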
Regarding “GCTCTCGCTGACGCTGCCGCTCCGCCTGCCTCCGCCCGCGCGGAGTCACCTAGTGCAG”, the binding signal was 3900 fluorescence intensity (a.u.).

As for “TAGTGTTTGTTTTGGGTTGTGCTCAGCTTAGCTCTGGTGTCGGAGTCACCTAGTGCAG”, the binding signal is 39800 fluorescence intensity (a.u.).

Regarding “ATCCGGTTTTATCCGACGTGGCGGCTGAGTCGGCGCGGGACGGAGTCACCTAGTGCAG”, the binding signal was 30700 fluorescence intensity (a.u.).

Regarding “GTCAAAGTTATAAAAGTTTGACCTCAACTTTGTCCAAAACCGGAGTCACCTAGTGCAG”, the binding signal was 24200 fluorescence intensity (a.u.).

With “GCACAACCGCACACGAGACGACGTCACCCACAACCGCACGCGGAGTCACCTAGTGCAG”, the binding signal is 6040 fluorescence intensity (a.u.).

With “ACACTTATCGACGTGCCAGCGCGACGCAATATGCTCCGATCGGAGTCACCTAGTGCAG”, the binding signal is 5400 fluorescence intensity (a.u.).

For “GAAGAATCGGCCCAACGACCAAGAGGGAGTCAAAATAGACCGGAGTCACCTAGTGCAG”, the binding signal was 22600 fluorescence intensity (a.u.).

With “CTGAAACCAACATCCAAGTCATCATGTCCAAGATGTCTCCCGGAGTCACCTAGTGCAG”, the binding signal was 6640 fluorescence intensity (a.u.).

Turning to “AACTTTGTTGTTGATGACGTTTTCAGTTGAAGTCGTTCACCGGAGTCACCTAGTGCAG”, the binding signal is 7120 fluorescence intensity (a.u.).

As for “TTACTGCTACCTCCACTTCATGTTATAAGTTGTTTTACCTCGGAGTCACCTAGTGCAG”, the binding signal was 3480 fluorescence intensity (a.u.).

With “TTCATTCCCAAATGCCACCCGGGCCCACATGTCAGCCTCACGGAGTCACCTAGTGCAG”, the binding signal is 4670 fluorescence intensity (a.u.).

For the sequence “ATTTCTACCTGACGAAGTGACGATGCACTAGCCAGCTACTCGGAGTCACCTAGTGCAG”, the binding signal was 3900 fluorescence intensity (a.u.).

As for “GATAGGAGGGGATAACTTGTTTCATATTTTGTGCCGGGTTCGGAGTCACCTAGTGCAG”, the binding signal is 3710 fluorescence intensity (a.u.).

In the case of “CAAACCCTAGCTCATATGGTTGTAGTCTTAGCTACTATCACGGAGTCACCTAGTGCAG”, the binding signal was 50500 fluorescence intensity (a.u.).

For the sequence “TTTCGCAATTATATTGATGCAGAAATCAGCAGCTCACAATCGGAGTCACCTAGTGCAG”, the binding signal was 20700 fluorescence intensity (a.u.).

Take “GAGAAGAAGGCCACCTCACCACTAAAGGAGGAGGAGGAGGCGGAGTCACCTAGTGCAG”: the binding signal is 43500 fluorescence intensity (a.u.).

As to “ATCGTGTGACGACGTCTCGTCTCGTCTCCCTCTCCCGACCCGGAGTCACCTAGTGCAG”, the binding signal is 3260 fluorescence intensity (a.u.).

“CGCACGATGATCATGTGTTGGTGTTGGCATGCAATGCAACCGGAGTCACCTAGTGCAG”: the binding signal is 3780 fluorescence intensity (a.u.).

For the sequence “CCAAACTAATTAAGACAGCCAACTCACCTCCATCATATAACGGAGTCACCTAGTGCAG”, the binding signal is 65500 fluorescence intensity (a.u.).

Turning to “CGGACGTCCCACACGCTTGGTGTCACGACGAGAGGAACCTCGGAGTCACCTAGTGCAG”, the binding signal is 3450 fluorescence intensity (a.u.).

Regarding “CGCAGCCCGAGCCCGCCGTATTCCACGTCGACGCTGTCGTCGGAGTCACCTAGTGCAG”, the binding signal is 5720 fluorescence intensity (a.u.).

Regarding “GCGGAGCCGACGCGGCGGCGATGCTCGGCCGCGTGGCGGTCGGAGTCACCTAGTGCAG”, the binding signal was 3840 fluorescence intensity (a.u.).

“ACACACACACACACCCACCACACCACCCCGGCCGCTTCCGCGGAGTCACCTAGTGCAG”: the binding signal is 3210 fluorescence intensity (a.u.).

Turning to “AGATGGGCTTGAGAATGTGATGTCTCGTTTAATTGGGCCCCGGAGTCACCTAGTGCAG”, the binding signal is 3310 fluorescence intensity (a.u.).

Turning to “GAGCTCCGCCAGTACGAGTACAGACCCAGCTTCGCCGGCGCGGAGTCACCTAGTGCAG”, the binding signal is 3580 fluorescence intensity (a.u.).

For the sequence “GTAAGAATTGGCTGTTAGATTGGCTATAAATGAATTGGAGCGGAGTCACCTAGTGCAG”, the binding signal is 50800 fluorescence intensity (a.u.).

As to “CGCTGCTGCCGTCACAGAAGGTGCTGACATGGCCTGGGGTCGGAGTCACCTAGTGCAG”, the binding signal is 7520 fluorescence intensity (a.u.).

For “CAGGTGTGTCCATTGAATTGAATTGAATTGAAACTATTGACGGAGTCACCTAGTGCAG”, the binding signal is 60900 fluorescence intensity (a.u.).

Consider “CGCCAACACGACGCTGTGCCGTGGCGCGCCGACAATCATCCGGAGTCACCTAGTGCAG”, for which the binding signal is 3600 fluorescence intensity (a.u.).

As to “CATGGTAGAAAATTAGATTATGGTGCATTTGCTGCAAATGCGGAGTCACCTAGTGCAG”, the binding signal was 3860 fluorescence intensity (a.u.).

Consider “TTAACAGTTGGTTACTAGTCCTAATTAATTCAGTAGCAATCGGAGTCACCTAGTGCAG”, for which the binding signal was 4700 fluorescence intensity (a.u.).

As to “ATGATAACTTTTATGGTTTTGGCCGTCTGGGGATCGGAATCGGAGTCACCTAGTGCAG”, the binding signal was 65500 fluorescence intensity (a.u.).

For the sequence “CTAAATCCTCGGGTCCACATGTCATACTCAGCCTCTTTACCGGAGTCACCTAGTGCAG”, the binding signal is 5460 fluorescence intensity (a.u.).

In the case of “ACAGACTTGTTTAAGTTACAAGACGATACTATAAGAATTTCGGAGTCACCTAGTGCAG”, the binding signal was 41100 fluorescence intensity (a.u.).

Consider “GTCAGGTGGCGGCGGCGGCGGTGGTGGCGGTGGAGGTGGACGGAGTCACCTAGTGCAG”, for which the binding signal was 5570 fluorescence intensity (a.u.).

Regarding “TTATTAATATATTTAATTTAATGATCCGAGATAACATATCCGGAGTCACCTAGTGCAG”, the binding signal was 35600 fluorescence intensity (a.u.).

For “CTATTTGTGTCTTGTGTACTTCAACGTCTTCCTCTTATGACGGAGTCACCTAGTGCAG”, the binding signal is 3680 fluorescence intensity (a.u.).

Take “CGACTGAAGACTTGGACACGGTCAGTCTTTCTGCCGTGTTCGGAGTCACCTAGTGCAG”: the binding signal was 5080 fluorescence intensity (a.u.).

“TGCAGCCGCCGACGCGGCGCGCCGACGCGATCTGAAACCCCGGAGTCACCTAGTGCAG”: the binding signal is 3940 fluorescence intensity (a.u.).

Regarding “GCTACTAAGGAGTACTACAATATTGCATCATCGTCATCATCGGAGTCACCTAGTGCAG”, the binding signal is 6340 fluorescence intensity (a.u.).

Consider “CTTCAGTTATGTTAATTACATGTCATTTGTTTTGTTACAACGGAGTCACCTAGTGCAG”, for which the binding signal is 4920 fluorescence intensity (a.u.).

“CCCGCGTCGCATTCAACGCCACGCACACCACTCCACTCCACGGAGTCACCTAGTGCAG”: the binding signal was 3470 fluorescence intensity (a.u.).
